Data as given in PubChem BioAssay AID686940 (The Scripps Research Institute Molecular Screening Center, 2013).
In all, about 370,000 compounds went through this assay and about 2,600 (0.7%) were called active. Only a selection was taken, and actives are over-represented in it overall. A number with no mark means an inactive call.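 The calls were made as follows: active = inhibition above a per-plate cutoff, mean inhibition of test wells between control levels plus 3 SD (cut at about 38% in these data); inactive = the rest.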

target: COUP transcription factor 2 (Homo sapiens) (UniProt P24468); assay: COUP-TFII reporter suppression in human cells – cell-based, luciferase reporter, HEK293T, luminescence, primary screen (AID 686940); conditions: HEK293T NGFI-A luciferase reporter, at 8.6 µM, hits give high values;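 also: cells cotransfected with COUP-TFII expression vector driving the NGFI-A reporter; 0% = median of COUP-TF2 test wells and 100% = reporter-only cells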
Sequence (P24468 whole entry, looked up): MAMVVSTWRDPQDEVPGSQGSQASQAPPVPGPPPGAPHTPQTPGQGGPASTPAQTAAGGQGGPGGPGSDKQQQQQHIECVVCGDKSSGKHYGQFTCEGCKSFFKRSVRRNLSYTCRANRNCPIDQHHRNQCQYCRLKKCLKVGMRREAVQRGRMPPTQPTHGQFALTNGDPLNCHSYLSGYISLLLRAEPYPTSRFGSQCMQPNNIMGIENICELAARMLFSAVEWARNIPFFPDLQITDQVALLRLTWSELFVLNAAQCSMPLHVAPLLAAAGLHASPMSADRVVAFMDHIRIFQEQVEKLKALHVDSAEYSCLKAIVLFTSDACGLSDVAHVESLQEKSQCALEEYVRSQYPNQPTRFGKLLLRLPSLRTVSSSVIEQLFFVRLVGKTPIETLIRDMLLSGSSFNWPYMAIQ

With `NS(=O)(=O)c1ccc(CCNc2nc(C(F)(F)F)nc3ccccc23)cc1` as the molecule, how does the inhibition read?
Its inhibition is 46.6% (active).

How did the inhibition turn out when `O=C(COc1ncnc2ccccc12)NC(=O)NCc1ccccc1` was run?
Its inhibition is 11.2%.

For `CN(C)S(=O)(=O)c1cccc(C(=O)N/N=C\c2ccco2)c1`, which inhibition is on record?
Its inhibition is 2.18%.

How did the inhibition turn out when `CCOC(=O)N1CCN(C(=O)C2CCN(c3ncnc4c3sc3cccc(F)c34)CC2)CC1` was run?
The inhibition was 46.1% (active).

Which inhibition does the source give for `C#Cc1ccc(NC(=O)C2(C)CCN2C(=O)Cc2ccc(-c3ccccc3)cc2)cc1` (stereo unspecified) here?
The inhibition was 66.9% (active).

Which inhibition does the source give for `CCOC(=O)C1CCN(C(=O)C(C)(C)NC(=O)Nc2ccc(F)c(F)c2)CC1` here?
Its inhibition is -2.96%.

Which inhibition does the source give for `COc1ccc(OC)c(NC(=O)c2cc(-c3cc(F)ccc3OCC3CCCO3)n[nH]2)c1` (stereo unspecified) here?
Its inhibition is 87% (active).

Which inhibition does the source give for `Cc1nn(C(C)C(=O)NCCC2=CCCCC2)c(=O)c2nn(-c3ccccc3)c(C)c12` (stereo unspecified) here?
Its inhibition is -2%.

Which inhibition does the source give for `COc1ccc(NC(=O)CCCN2C(=O)C(c3ccccc3)Oc3cccnc32)cc1` (stereo unspecified) here?
The inhibition was -1.91%.

For `CCCCc1c(-c2ccc(Cl)cc2)ncn1CCc1ccccc1OC`, which inhibition is on record?
Its inhibition is 11.8%.

For `Cc1ccc(-c2nc(CS(=O)CC(=O)NC3CCCC3)c(C)o2)cc1` (stereo unspecified), which inhibition is on record?
Its inhibition is 12.9%.

`COc1ccccc1NC(=O)CSc1nnc(CNC(=O)c2ccccc2F)o1` was tested. Which inhibition did it give?
Its inhibition is 1.36%.

For `COc1ccc(N2CCN(CCNS(=O)(=O)c3ccc([N+](=O)[O-])cc3)CC2)cc1`, which inhibition is on record?
Its inhibition is 15.2%.

`COc1cccc(CNc2nc(NCc3ccccc3OC)nc3ccsc23)c1` was tested. Which inhibition did it give?
Its inhibition is 39.1% (active).

For `COc1ccc(-n2c(SCC(=O)Nc3ccc4cn[nH]c4c3)nnc2-c2cccnc2)cc1`, which inhibition is on record?
Its inhibition is 9.8%.

With `O=C(CCc1ccccc1)NCCc1cccs1` as the molecule, how does the inhibition read?
The inhibition was -20.7%.

How did the inhibition turn out when `C[C@H]1[C@H](NC(=O)c2cccc(N(C)C)c2)CC[C@@]23CCCN2C(=O)CCC[C@@H]13` was run?
Its inhibition is 4.37%.

`C=CCN1C(=O)[C@@H](CC(=O)NCCCOCCCC)[C@]2(C(=O)OCC)CCCCC/C=C/12` was tested. Which inhibition did it give?
Its inhibition is -5.26%.

`CCOC(=O)C1CCN(C(=O)C(C)(C)NC(=O)Nc2ccccc2Cl)CC1` was tested. Which inhibition did it give?
The inhibition was 25.7%.

How did the inhibition turn out when `COc1ccc(C(=O)Nc2cc(S(=O)(=O)N3CCCC3)ccc2Cl)cc1` was run?
Its inhibition is 1.63%.

For `O=C(NC1CCCCN(Cc2cccc(C(F)(F)F)c2)C1=O)c1ccccc1I` (stereo unspecified), which inhibition is on record?
The inhibition was 22.4%.

How did the inhibition turn out when `Cc1cc(C)cc(NC(=O)N2CCC(N(C)CCC(C)C)CC2)c1` was run?
The inhibition was 1.48%.

For `CC1(C(=O)NS(=O)(=O)c2ccccc2)CCN1C(=O)Cc1ccc(-c2ccccc2)cc1` (stereo unspecified), which inhibition is on record?
The inhibition was -9.63%.

`O=C(C1CCN(S(=O)(=O)c2cccs2)CC1)N1CCCCCC1` was tested. Which inhibition did it give?
Its inhibition is -11.4%.

How did the inhibition turn out when `CC(C)OCCCNc1ncnc2c1[nH]c1ccc(F)cc12` was run?
The inhibition was 62.2% (active).

`CCOC(=O)[C@]12CCCCC/C=C\1N(Cc1ccc(OC)cc1)C(=O)[C@H]2CC(=O)NCc1ccc(C)o1` was tested. Which inhibition did it give?
Its inhibition is -9.71%.

How did the inhibition turn out when `COc1ccc(NS(=O)(=O)c2ccc(NC(=O)c3ccc(N(C)S(C)(=O)=O)cc3)cc2)cc1` was run?
Its inhibition is 60.6% (active).

For `Cc1ccc(-n2nc3c(=O)n(C(C)C(=O)NCc4ccc5c(c4)OCO5)nc(C)c3c2C)cc1` (stereo unspecified), which inhibition is on record?
Its inhibition is 48.1% (active).

`CCOc1ccc(N(CC(=O)Nc2c(C)n(C)n(-c3ccccc3)c2=O)S(=O)(=O)c2ccc(Cl)s2)cc1` was tested. Which inhibition did it give?
Its inhibition is -10%.

For `COC(=O)[C@]12C[C@H](CC(=O)NCC34CC5CC(CC(C5)C3)C4)C(=O)N(Cc3ccc(Cl)cc3Cl)C1=C[C@H](COCc1ccccc1)O[C@@H]2C`, which inhibition is on record?
Its inhibition is -8.65%.

How did the inhibition turn out when `C=CCOC/C=C/C#CCN(CC=C)Cc1ccc(OC)cc1OC` was run?
The inhibition was -4.38%.

With `COC(=O)c1cc(S(=O)(=O)N2CCN(C(=O)C3CCCO3)CC2)cn1C` (stereo unspecified) as the molecule, how does the inhibition read?
Its inhibition is -3.24%.

With `Cc1ccc(NC(=O)Cn2cnc3c(OCc4ccccc4)ncnc32)cc1C` as the molecule, how does the inhibition read?
The inhibition was 2.95%.

`COP(=O)(O)CNC(=O)OCc1ccccc1` was tested. Which inhibition did it give?
Its inhibition is -0.48%.

How did the inhibition turn out when `CC(C)CNc1cccc2c1S(=O)(=O)N(Cc1cn(Cc3ccc(Cl)cc3)nn1)Cc1ccccc1O2` was run?
Its inhibition is 5.91%.

Which inhibition does the source give for `COc1ccc(NC(=S)NCc2cccs2)c(OC)c1` here?
The inhibition was 6.7%.

How did the inhibition turn out when `COc1ccccc1CCNC(=O)C1CCN(c2nc(C)cc(C)n2)CC1` was run?
Its inhibition is 1.51%.

For `CCOC(=O)c1csc(NC(=O)C2CCCN(S(=O)(=O)c3ccc(Cl)s3)C2)n1` (stereo unspecified), which inhibition is on record?
Its inhibition is 22.3%.

Which inhibition does the source give for `O=C(Nc1ccc(S(=O)(=O)N2CCOCC2)cc1)C1CCN(S(=O)(=O)c2ccc(Cl)cc2)CC1` here?
The inhibition was 44.8% (active).

With `CCC(=O)Nc1ccc2c(c1)C(=O)N(C)[C@H]1CC[C@H](CC(=O)NCCOC)O[C@@H]1CO2` as the molecule, how does the inhibition read?
The inhibition was 13.3%.

With `COc1ccc(CNc2ncnc3ccccc23)cc1` as the molecule, how does the inhibition read?
Its inhibition is 56.7% (active).

With `COc1ccc(NC(=O)C2Cc3c(-c4ccc(Cl)cc4)ccnc3O2)cc1` (stereo unspecified) as the molecule, how does the inhibition read?
Its inhibition is 5.98%.

With `O=C(CSc1nc2ccccc2nc1N1CCCCC1)N1CCN(S(=O)(=O)c2cccc([N+](=O)[O-])c2)CC1` as the molecule, how does the inhibition read?
The inhibition was -2.12%.

How did the inhibition turn out when `CC[C@@H](C)[C@H](NC(=O)CCc1c(C)c2cc3c4c(oc3c(C)c2oc1=O)CCCC4)C(=O)O` was run?
Its inhibition is 39.7% (active).

For `COc1ccc(-c2nc3ccc(Br)cn3c2Cc2ccc(C)cc2)cc1OC`, which inhibition is on record?
The inhibition was -32.3%.

Which inhibition does the source give for `COc1ccc(CN2C/C(=C/c3ccccc3)N3C(=O)C[C@@H](c4ccccc4)N=C23)c(OC)c1` here?
The inhibition was 4.08%.

With `O=C1NC[C@H](CCCCN2C[C@H](Cc3ccccc3)N(Cc3ccccc3)C(=O)C2=O)N(CCc2ccc(O)cc2)C1=O` as the molecule, how does the inhibition read?
Its inhibition is -7.95%.

For `CN(CCO)c1cccc2c1S(=O)(=O)N(Cc1cn(Cc3ccc(C(F)(F)F)cc3)nn1)Cc1ccccc1O2`, which inhibition is on record?
The inhibition was -35.7%.

For `O=C(NCc1ccc(Cl)cc1)C1CCCN(c2nc3ccccc3o2)C1` (stereo unspecified), which inhibition is on record?
Its inhibition is 18.9%.

For `C[C@@H](NC(=O)c1ccccc1OCC(=O)Nc1ccc(I)cc1)C(=O)N(C)Cc1ccccc1`, which inhibition is on record?
The inhibition was 3.89%.

For `CC(=O)OC12CCCN(C1)/C(=C/c1ccncc1)C2` (stereo unspecified), which inhibition is on record?
Its inhibition is 3.99%.

`O=C1CC[C@@]23CCCN2C(=O)CCC[C@H]3[C@H]1Cc1ccccc1` was tested. Which inhibition did it give?
Its inhibition is -3.33%.

For `CCOC(=O)[C@]12CCCC3=C1N(CCC3)C(=O)[C@@H](CC(=O)NCC13CC4CC(CC(C4)C1)C3)C2`, which inhibition is on record?
The inhibition was 21.7%.

With `O=C(CN1CCCc2ccccc21)NCc1ccc(F)cc1` as the molecule, how does the inhibition read?
Its inhibition is 5.12%.

How did the inhibition turn out when `CC(C)Nc1ncnc2c1ncn2[C@H]1CN(Cc2ccncc2)C[C@@H](CO)O1` was run?
The inhibition was -8.36%.

For `C=CCN1C(=O)[C@@H](CC(=O)N2CCN(C(=O)c3ccco3)CC2)[C@]2(C(=O)OC)CCCCC=C12`, which inhibition is on record?
Its inhibition is -0.82%.
